This note sets out measurements from ChEMBL document CHEMBL3988442, “University of Dundee, Small-Polar-MMV Screening Library” (2021).

Set-up in all cases: scale not given: direction of the effect not stated beside the values
Assay [1] concerns the target Protein translocase subunit SecA (Escherichia coli (strain K12)) (UniProt P10408). The assay is described as follows: Assay to Identify E. coli SecA ATPase Inhibitors. It is filed as functional. The following applies: 30 µM.
Assay [2] deals with T1, Ubiquitin-activating enzyme e1, putative (Leishmania donovani (strain BPK282A1)) (UniProt E9BSI1).
T1 sequence (whole entry): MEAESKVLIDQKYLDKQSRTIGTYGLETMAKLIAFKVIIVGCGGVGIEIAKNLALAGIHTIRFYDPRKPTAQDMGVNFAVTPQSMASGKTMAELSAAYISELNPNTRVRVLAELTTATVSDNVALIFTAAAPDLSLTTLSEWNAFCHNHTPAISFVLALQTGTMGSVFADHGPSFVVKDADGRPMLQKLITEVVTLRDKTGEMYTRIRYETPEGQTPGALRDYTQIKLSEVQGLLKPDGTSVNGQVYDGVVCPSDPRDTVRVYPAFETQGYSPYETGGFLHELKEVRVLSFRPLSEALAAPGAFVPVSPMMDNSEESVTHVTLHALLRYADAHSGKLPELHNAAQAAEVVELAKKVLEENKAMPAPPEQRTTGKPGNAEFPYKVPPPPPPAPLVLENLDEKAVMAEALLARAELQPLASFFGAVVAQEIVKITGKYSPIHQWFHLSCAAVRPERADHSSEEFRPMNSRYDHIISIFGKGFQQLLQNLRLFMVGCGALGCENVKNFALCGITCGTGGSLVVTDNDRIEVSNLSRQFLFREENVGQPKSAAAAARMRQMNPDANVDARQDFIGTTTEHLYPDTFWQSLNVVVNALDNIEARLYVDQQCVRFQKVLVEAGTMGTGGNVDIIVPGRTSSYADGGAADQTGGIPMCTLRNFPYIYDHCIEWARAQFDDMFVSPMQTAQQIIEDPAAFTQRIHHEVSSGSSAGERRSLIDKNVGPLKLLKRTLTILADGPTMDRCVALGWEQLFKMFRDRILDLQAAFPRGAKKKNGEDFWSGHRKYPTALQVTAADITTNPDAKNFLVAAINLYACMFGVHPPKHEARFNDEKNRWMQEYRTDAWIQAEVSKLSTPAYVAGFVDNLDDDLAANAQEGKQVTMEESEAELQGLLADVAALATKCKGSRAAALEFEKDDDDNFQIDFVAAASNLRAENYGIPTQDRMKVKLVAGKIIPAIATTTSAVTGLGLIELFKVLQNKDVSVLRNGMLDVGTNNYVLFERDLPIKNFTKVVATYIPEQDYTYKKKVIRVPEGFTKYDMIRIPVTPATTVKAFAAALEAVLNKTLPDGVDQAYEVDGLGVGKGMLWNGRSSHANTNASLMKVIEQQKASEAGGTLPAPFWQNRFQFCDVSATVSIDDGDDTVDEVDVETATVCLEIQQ
The assay is described as follows: Leishmania donovani Ubiquitin Activating Enzyme (LdE1). It is filed as functional. The following applies: 30 µM.

Assay [3] deals with AMP-activated protein kinase, AMPK (Homo sapiens) (UniProt P54646+O43741+P54619+Q9UGJ0+Q9Y478+Q13131+Q9UGI9). The assay is described as follows: AMP-dependent Kinase enzyme assay. An in vitro enzyme assay that detects ADP turnover that is directly proportional to AMPK activity. This uses naive AMPK that is activated during the assay with MK-8722. It is filed as functional. The following applies: 30 µM.

Assay [4] concerns the target Sialic acid-binding Ig-like lectin 9 (Homo sapiens) (UniProt Q9Y336). The assay can be described thus: Hs-Siglec9 ALPHAscreen SOP 20170721. The following applies: 10 µM. A general note: Bead proximity is the source of the signal in Alpha formats.
The test system of assay [5] is Trypanosoma cruzi. The assay can be described thus: Trypanosoma cruzi phosphomannomutase and mannose-1-phosphate guanylyltransferase assay. Type of assay: functional. The following applies: 10 µM.
Assay [6] has as its target T2, Arginase-2, mitochondrial (Homo sapiens) (UniProt P78540).
T2 sequence (whole entry): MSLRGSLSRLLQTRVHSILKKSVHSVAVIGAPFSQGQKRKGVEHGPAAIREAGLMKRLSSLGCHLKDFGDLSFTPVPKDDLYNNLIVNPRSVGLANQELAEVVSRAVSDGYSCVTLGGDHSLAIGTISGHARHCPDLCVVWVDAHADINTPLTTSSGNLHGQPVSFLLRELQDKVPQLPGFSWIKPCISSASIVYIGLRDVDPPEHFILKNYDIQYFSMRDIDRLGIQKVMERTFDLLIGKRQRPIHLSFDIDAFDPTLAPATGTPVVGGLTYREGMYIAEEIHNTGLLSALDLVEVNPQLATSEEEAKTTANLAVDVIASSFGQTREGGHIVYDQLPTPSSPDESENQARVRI
The assay can be described thus: in vitro enzyme assay to detect the production of urea directly proportional to the activity of Arginase II. Further: in the data most compounds retested in dose-response had high values. The following applies: 33.3 µM. It is filed as functional.

Assay [7] concerns the target T3, Proteasome subunit beta (Trypanosoma cruzi) (UniProt O96673).
T3 sequence (whole entry): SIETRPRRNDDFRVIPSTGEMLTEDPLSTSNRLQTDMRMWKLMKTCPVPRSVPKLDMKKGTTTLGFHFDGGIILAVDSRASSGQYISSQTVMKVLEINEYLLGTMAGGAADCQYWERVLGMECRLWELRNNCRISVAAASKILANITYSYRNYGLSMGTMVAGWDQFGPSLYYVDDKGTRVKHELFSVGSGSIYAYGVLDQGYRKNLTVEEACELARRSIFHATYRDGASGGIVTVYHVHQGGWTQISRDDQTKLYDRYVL
The assay can be described thus: Trypanosoma cruzi proteasome chymotrypsin-like activity (TcProtChymo) assay. Further: in the data most compounds retested in dose-response had high values. It is filed as functional. The following applies: 9.37 µM.

Assay [8] is filed under the species Homo sapiens. The assay can be described thus: To identify inhibition of the IFN signalling (Jak-Stat) pathway via expression of an eGFP reporter gene under the control of an IFN-stimulated response element (ISRE) containing MxA promoter. It is filed as functional. The following applies: 30 µM.
The target of assay [9] is T4, Tyrosyl-tRNA synthetase, putative (Trypanosoma cruzi (strain CL Brener)) (UniProt Q4DSP6).
T4 sequence (whole entry): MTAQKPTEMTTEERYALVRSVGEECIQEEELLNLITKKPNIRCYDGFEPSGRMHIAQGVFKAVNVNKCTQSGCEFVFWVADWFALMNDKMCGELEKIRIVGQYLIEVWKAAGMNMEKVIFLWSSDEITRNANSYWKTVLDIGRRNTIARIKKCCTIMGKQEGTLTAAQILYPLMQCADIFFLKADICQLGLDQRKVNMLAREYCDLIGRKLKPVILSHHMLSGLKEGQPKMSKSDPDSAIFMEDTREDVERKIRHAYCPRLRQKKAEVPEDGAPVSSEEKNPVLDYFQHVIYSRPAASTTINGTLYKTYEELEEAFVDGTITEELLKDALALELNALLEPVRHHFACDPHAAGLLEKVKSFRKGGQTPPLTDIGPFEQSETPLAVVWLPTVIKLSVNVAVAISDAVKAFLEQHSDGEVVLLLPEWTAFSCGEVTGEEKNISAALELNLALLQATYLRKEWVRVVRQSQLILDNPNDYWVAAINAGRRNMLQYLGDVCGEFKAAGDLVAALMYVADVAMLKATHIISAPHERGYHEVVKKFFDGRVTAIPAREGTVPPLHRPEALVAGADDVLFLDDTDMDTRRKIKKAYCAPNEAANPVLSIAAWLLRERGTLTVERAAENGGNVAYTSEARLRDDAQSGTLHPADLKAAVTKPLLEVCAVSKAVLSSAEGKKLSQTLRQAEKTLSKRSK
The assay is described as follows: Trypanosoma cruzi tyrosyl tRNA synthetase (TcYRS) _High Tyrosine SOP. Further: in the data most compounds retested in dose-response had high values. It is filed as functional. The following applies: 30 µM.

The target in assay [10] is T4, Tyrosyl-tRNA synthetase, putative (Trypanosoma cruzi (strain CL Brener)). The assay can be described thus: Trypanosoma cruzi tyrosyl tRNA synthetase (TcYRS) SOP. Type of assay: functional. The following applies: 30 µM.
The target in assay [11] is Chromo domain-containing protein 1 (Saccharomyces cerevisiae (strain ATCC 204508 / S288c) (Baker's yeast)) (UniProt P32657). The assay can be described thus: ScCHD-1 Enzyme Inhibition Assay. Further: in the data most compounds retested in dose-response had high values. Type of assay: functional. The following applies: 30 µM.
Chromo domain-containing protein 1 (Saccharomyces cerevisiae (strain ATCC 204508 / S288c) (Baker's yeast)), sequence (P32657 whole entry, the tested form may be a part): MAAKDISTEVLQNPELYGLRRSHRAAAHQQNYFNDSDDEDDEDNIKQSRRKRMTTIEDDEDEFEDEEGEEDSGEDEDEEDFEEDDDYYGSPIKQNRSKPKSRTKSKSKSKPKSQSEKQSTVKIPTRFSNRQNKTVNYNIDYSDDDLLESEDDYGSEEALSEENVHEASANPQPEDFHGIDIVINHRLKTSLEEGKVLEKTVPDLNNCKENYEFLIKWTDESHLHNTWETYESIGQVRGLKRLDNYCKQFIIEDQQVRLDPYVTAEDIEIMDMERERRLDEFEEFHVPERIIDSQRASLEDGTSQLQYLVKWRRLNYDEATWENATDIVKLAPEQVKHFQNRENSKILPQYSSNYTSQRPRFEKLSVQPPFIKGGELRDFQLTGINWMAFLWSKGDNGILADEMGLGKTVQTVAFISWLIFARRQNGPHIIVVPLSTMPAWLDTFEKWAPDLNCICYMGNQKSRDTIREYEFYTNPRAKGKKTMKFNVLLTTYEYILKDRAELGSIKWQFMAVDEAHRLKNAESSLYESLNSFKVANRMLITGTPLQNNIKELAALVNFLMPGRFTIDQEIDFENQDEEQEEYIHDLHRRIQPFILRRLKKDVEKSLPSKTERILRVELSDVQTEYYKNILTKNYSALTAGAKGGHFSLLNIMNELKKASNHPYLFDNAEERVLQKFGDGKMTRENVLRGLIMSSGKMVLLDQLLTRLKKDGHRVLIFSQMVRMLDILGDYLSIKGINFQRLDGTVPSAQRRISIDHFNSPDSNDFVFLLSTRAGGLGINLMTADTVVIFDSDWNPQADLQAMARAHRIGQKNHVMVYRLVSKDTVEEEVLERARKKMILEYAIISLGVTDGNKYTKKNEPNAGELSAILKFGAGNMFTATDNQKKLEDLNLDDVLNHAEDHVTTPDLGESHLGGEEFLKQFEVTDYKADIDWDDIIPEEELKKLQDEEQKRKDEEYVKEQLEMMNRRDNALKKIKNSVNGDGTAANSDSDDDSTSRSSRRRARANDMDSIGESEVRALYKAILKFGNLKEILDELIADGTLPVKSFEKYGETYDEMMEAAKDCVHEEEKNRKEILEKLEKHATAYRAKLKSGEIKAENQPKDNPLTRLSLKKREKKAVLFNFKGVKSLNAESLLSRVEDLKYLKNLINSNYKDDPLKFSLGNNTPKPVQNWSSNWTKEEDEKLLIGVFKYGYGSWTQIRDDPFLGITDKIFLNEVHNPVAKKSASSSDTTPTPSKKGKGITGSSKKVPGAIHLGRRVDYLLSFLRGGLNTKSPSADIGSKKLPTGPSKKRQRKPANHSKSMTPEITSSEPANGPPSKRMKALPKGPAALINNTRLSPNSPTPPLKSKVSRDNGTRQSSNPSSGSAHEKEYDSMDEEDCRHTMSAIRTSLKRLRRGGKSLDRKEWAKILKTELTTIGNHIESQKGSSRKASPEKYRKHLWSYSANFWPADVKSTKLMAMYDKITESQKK

For some of these results: Results with a measured potency or affinity are listed apart.

Sialic acid-binding Ig-like lectin 9 (Homo sapiens), sequence (Q9Y336 whole entry): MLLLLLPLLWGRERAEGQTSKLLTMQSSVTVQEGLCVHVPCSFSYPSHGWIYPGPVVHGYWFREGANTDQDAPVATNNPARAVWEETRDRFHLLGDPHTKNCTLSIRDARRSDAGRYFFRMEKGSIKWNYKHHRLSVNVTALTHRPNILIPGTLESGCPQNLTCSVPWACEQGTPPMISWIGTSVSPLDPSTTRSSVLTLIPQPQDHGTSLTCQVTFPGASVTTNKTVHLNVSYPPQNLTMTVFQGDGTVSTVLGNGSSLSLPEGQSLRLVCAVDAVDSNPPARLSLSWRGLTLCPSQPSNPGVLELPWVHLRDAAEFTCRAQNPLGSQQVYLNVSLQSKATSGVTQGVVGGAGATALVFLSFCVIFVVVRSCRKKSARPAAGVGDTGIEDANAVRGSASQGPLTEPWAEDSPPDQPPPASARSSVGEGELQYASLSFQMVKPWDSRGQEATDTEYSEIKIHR
Protein translocase subunit SecA (Escherichia coli (strain K12)), sequence (P10408 whole entry): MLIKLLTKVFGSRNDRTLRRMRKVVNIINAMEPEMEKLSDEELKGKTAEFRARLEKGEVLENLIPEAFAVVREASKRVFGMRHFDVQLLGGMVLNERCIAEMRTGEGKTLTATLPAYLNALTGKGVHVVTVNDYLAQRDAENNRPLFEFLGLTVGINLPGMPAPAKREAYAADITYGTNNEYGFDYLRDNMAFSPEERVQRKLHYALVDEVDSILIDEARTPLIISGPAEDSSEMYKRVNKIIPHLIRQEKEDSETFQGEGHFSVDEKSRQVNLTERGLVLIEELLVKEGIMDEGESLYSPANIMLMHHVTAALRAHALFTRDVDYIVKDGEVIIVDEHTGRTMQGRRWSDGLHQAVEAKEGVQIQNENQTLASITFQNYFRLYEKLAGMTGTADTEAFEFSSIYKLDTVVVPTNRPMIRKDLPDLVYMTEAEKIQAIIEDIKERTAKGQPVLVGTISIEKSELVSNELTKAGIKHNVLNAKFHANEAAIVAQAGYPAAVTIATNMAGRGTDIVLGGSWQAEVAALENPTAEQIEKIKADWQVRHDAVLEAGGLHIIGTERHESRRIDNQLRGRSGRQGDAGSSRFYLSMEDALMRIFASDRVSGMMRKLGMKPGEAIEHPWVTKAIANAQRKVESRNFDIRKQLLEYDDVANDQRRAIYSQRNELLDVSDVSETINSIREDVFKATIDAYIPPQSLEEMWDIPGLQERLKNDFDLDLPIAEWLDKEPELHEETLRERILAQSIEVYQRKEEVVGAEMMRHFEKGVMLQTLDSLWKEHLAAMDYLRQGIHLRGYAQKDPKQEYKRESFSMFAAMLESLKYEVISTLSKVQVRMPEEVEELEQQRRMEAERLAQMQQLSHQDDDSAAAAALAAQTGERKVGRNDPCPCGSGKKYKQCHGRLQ

As for `CCN(CC)CCNC(=O)c1nn(CC)cc1Cl`, the Percent Effect was 0.115% in [1]; 20% in assay [2]; -10.1% in assay [3]; -7.51% in assay [4]; 2.55% in [5]; -10.7% in assay [6]. Besides, the Percent Effect was 9.43% in assay [7]; 29.3% in assay [8]; 5.29% in assay [9]; 10.3% in assay [10]; -9.1% in assay [11].

As for `O=C(CCNS(=O)(=O)c1ccc2c(c1)CCCC2)NCc1ccoc1`, the Percent Effect in assay [1] was -5%; in assay [2], 5.33%; in assay [3], 8.4%; in assay [4] it was 5.02%; in assay [5] it was -2.43%; in assay [6] it was -2.08%. The Percent Effect in assay [7] is 8.37%; in assay [8], 14.2%; in assay [9], 4.92%; in assay [10], 11.1%; in assay [11] it was -6.46%.

For the compound `O=C1CCC2(CCN(Cc3cc(F)ccc3Cl)CC2)CN1C1CCCC1`, the Percent Effect in [1] is 0.0694%; in assay [2], 13.3%; in assay [3], -4.38%; in assay [4], 3.44%; in assay [5], 3.99%; in assay [6], 0%. Besides, the Percent Effect in assay [7] was 18.1%; in [8], 18.2%; in [9], 7.1%; in assay [10], 13.6%; in [11], -2.27%.

In the case of `Cc1nn(C)cc1C(=O)N1C[C@H]2CC[C@@H]1CN(S(=O)(=O)N(C)C)C2`, the Percent Effect is -0.765% in assay [1]; 5.33% in assay [2]; -1.08% in assay [3]; 4.66% in assay [4]; -8.08% in assay [5]; 2.6% in assay [6]. Moreover, the Percent Effect in assay [7] is 20.2%; in assay [8] it was 13.3%; in assay [9], 0.546%; in [10] it was 1.24%; in assay [11], -6.02%.

`CCOCCn1nc(C)cc1C(=O)N1CCOCC(CO)C1` (stereo unspecified): the Percent Effect in [1] was -2.3%; in assay [2] it was 18.9%; in assay [3], 0.311%; in [4], 24.4%; in assay [5], 7.14%; in assay [6], 31.9%. Further, the Percent Effect was 22.1% in assay [7]; 1.44% in assay [8]; 3.7% in assay [9]; 12.2% in [10]; -10.6% in assay [11].

As to `CN1CCN(Cc2cn3c(n2)CN(Cc2cccnc2)CC3)CC1`, the Percent Effect is 5.16% in assay [1]; 16.2% in [2]; 12.3% in assay [3]; -13.1% in [4]; -7.14% in assay [5]; 2.23% in assay [6]. The Percent Effect in [7] was 5.72%; in assay [8], 16.3%; in [9] it was 1.08%; in [10], 10.3%; in assay [11], -4.09%.

Regarding `O=C(O)C1(Cc2ccccc2Cl)CCN(c2ncccc2F)CC1`, the Percent Effect in assay [1] is -0.132%; in [2] it was 5.41%; in assay [3], -2.78%; in assay [4], 5.67%; in [5], 1.54%; in [6], 1.91%. For the same compound, the Percent Effect was 19.5% in assay [7]; 7.74% in assay [8]; 6.88% in assay [9]; 2.44% in assay [10]; -3.4% in assay [11].

Take `c1cnn(C2CN(Cc3nc(-c4ccsc4)no3)C2)c1`: the Percent Effect in [1] was -3.15%; in assay [2], -10.5%; in assay [3], -7.01%; in assay [4], 2.96%; in assay [5], 8.27%; in assay [6] it was 1.15%. Besides, the Percent Effect in assay [7] was 12.7%; in assay [8] it was -0.515%; in assay [9], 4.41%; in assay [10], 12.2%; in [11], -4.96%.

On to `Cc1cnc(N2C[C@H]3C[C@H](C(=O)N(C)C)[C@@H](C2)O3)nc1`, for which the Percent Effect was -4.03% in [1]; -5.33% in [2]; 5.45% in assay [3]; -2.75% in assay [4]; 6.76% in assay [5]; -46.1% in assay [6]. In addition, the Percent Effect in assay [7] is 1.54%; in assay [8], -13.3%; in assay [9], -1.04%; in [10] it was 0%; in assay [11], -3.12%.

For the compound `CNC(=O)[C@@]12CCO[C@@H]1CCN(S(=O)(=O)c1cccc(C)c1)C2`, the Percent Effect was -2.33% in assay [1]; 10.8% in assay [2]; 2.22% in assay [3]; 0.794% in assay [4]; 3.23% in [5]; 7.96% in [6]. Further, the Percent Effect in assay [7] is 9.96%; in assay [8], 11.1%; in assay [9], 1.08%; in assay [10], 12.8%; in assay [11], -1.83%.

On to `Cc1ncc(CN(C)CC2CCCN2c2cccnn2)s1` (stereo unspecified), for which the Percent Effect is -4.33% in assay [1]; 1.27% in assay [2]; -16.7% in assay [3]; 0.813% in assay [4]; 3.79% in assay [5]; -0.645% in assay [6]. In addition, the Percent Effect in assay [7] was 25.6%; in assay [8], 0.297%; in assay [9], 9.38%; in [10], 2.53%; in assay [11] it was -37.9%.
